Sampled rows, rich in hits. Any-hit rate of the full collection: about 3%.
Nrf2 ARE act: qHTS of Nrf2 Activators; AREc32 ARE-luciferase reporter (MCF7-derived line), luminescence, 24 h; Potency, µM (highest dose often 46.1 µM), hits mostly activators; 410,000 compounds, 0.31% hits; also: nearly all actives have a fitted effect of over 65% in size
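Luciferase luminescence (Steady-Glo, 30 min at room temperature) served as the read-out of ARE activation in AREc32 cells treated with compounds for 24 hr at 37 deg C.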
DRD3 agonist: qHTS of D3 Dopamine Receptor Agonist: qHTS. D3R DiscoveRx beta-arrestin cells, luminescence, 90 min. max activation, %. 410,000 compounds, 0.58% hits; in the data active = max activation above about 30%
Target sequence (P35462 whole entry, looked up): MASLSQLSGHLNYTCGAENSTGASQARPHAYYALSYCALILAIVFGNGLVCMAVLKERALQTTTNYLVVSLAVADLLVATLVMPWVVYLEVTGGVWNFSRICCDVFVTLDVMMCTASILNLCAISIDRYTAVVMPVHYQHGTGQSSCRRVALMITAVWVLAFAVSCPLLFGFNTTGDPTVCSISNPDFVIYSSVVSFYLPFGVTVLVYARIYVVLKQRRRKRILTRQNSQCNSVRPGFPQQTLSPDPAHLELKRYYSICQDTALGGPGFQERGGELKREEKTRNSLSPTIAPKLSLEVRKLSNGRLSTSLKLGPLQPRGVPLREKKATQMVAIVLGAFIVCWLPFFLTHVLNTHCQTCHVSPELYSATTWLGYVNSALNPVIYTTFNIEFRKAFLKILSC
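Agonist-mode cell screen: cells plated at 1500/well and incubated overnight at 37 °C, then exposed to library compounds for 90 min at 37 °C. Detection reagent was added for 30–60 min at room temperature, and luminescence was read.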
GRP78 ERSR act: qHTS for Inducers of the Endoplasmic Reticulum Stress Response (ERSR) in Human Glioma: qHTS. U87-MG GRP78 promoter luciferase reporter, 16 h. Potency, µM, most hits filed as activators. 420,000 compounds, 0.02% hits; also: series mostly up to about 76 µM; nearly all actives have a fitted effect of over 35% in size
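ERSR induction read as luciferase luminescence (Bright-Glo, 10 min at room temperature) in stably transfected human U87-MG glioma cells exposed to compounds for 16 h, using GRP78 as sensor.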
D3 antag: qHTS of D3 Dopamine Receptor Antagonist: qHTS; 360,000 compounds, 2.5% hits; D(3) dopamine receptor (Homo sapiens), P35462; max response, negative = inhibition, %; AID 652054, 2013; D3R cells, DiscoveRx beta-arrestin luminescence, antagonist mode; active compounds read low; in the data active = max response below about -50%; inconclusive = no clear call, values can overlap the other calls
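Cells expressing the human receptor were seeded at 1500 cells/well, incubated overnight at 37 degrees C in 5% CO2, then exposed to library compounds with dopamine controls for 90 minutes at 37 degrees C before luminescent detection.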
Each line names hits and unclear results; the compound was inactive in the other large screens. Unless noted, calls follow the shape of the dose curve; as a rule, active = well fitted curve in the direction sought with a large enough effect; inconclusive = small, poorly fitted or top-dose-only effect, or another doubt; inactive = no such curve, though single readings can be large; an effect the other way counts as inactive or inconclusive.

O=C(NCCN1CCC(n2c(=O)[nH]c3ccccc32)CC1)c1ccc(F)cc1	D3 antag -79 (no result: GRP78 ERSR act)
CCOC(=O)C1=NOC2(C1)C(=O)Nc1ccc(OC(F)(F)F)cc12 (configuration not stated)	D3 antag -87.2 (no result: GRP78 ERSR act)
O=C(Nc1c(C(=O)N2CCC(N3CCCCC3)CC2)oc2ccccc12)c1ccc(F)cc1	none
O=S(=O)(CCNCCc1ccccc1)NC1CCCCC1	D3 antag -84
Cc1ncc2c(c1CNC(=O)c1ccc3c(c1)OCO3)CCN(C(=O)/C=C/c1ccccc1Cl)C2	none (no result: Nrf2 ARE act, DRD3 agonist, D3 antag)
O=C(Nc1cccnc1)c1cc(-c2cccc(Br)c2)nc2ccccc12	none
C/C(CS(=O)(=O)c1ccccc1)=N\O	none
CCOc1cc(C(=O)Nc2ccc3c(c2)n(C)c(=O)c(=O)n3C)cc(OCC)c1OCC	none (no result: D3 antag)
c1ccc(CN2CCN(C(c3ccccc3)c3ccccc3)CC2)cc1	D3 antag -70.0
CCOC(=O)C(=O)N(C)c1c(CC)nc2c(OCCC3CCCCC3)cccn12	D3 antag -84
O=C(Cc1ccccc1)N1CCCC(c2nc(-c3ccc(S(=O)(=O)N4CCCC4)cc3)no2)C1 (configuration not stated)	none
Cc1cccc(C)c1NC(=O)N1CCC(c2nc3ccccc3o2)CC1	D3 antag -75
Cc1cccc(C)c1NC(=O)C(NC(=O)c1ccccn1)c1ccc([N+](=O)[O-])cc1 (configuration not stated)	D3 antag -52
CN(C)CCOCCSc1ccc(Cl)cc1	D3 antag -86
Cc1cc(C)cc(NC(=O)c2cc(S(=O)(=O)N3CCOCC3)cn2C)c1	none (no result: D3 antag)
O=C(NCCN1CCN(c2ccccc2)CC1)Nc1cccc(Cl)c1	D3 antag inconclusive
C=Cc1c(C)c2cc3nc(cc4[nH]c(cc5nc(cc1[nH]2)C(C)=C5CCC(=O)OC)c(CCC(=O)O)c4C)[C@@]1(C)C3=CC=C(C(=O)OC)[C@H]1C(=O)OC	none (no result: Nrf2 ARE act, GRP78 ERSR act, D3 antag)
CSc1nnc(CCNC(=O)c2ccc(-c3cccc(F)c3)cc2)n1-c1ccc(F)cc1	none (no result: Nrf2 ARE act, DRD3 agonist, D3 antag)
Cc1snc(S(=O)(=O)/C(C#N)=N/Nc2ccc(C(F)(F)F)cc2)c1C#N	D3 antag -91
COc1ccc(CNC(=O)CCc2c(C)c3cc4c(C)c(C)oc4cc3oc2=O)cc1	none (no result: D3 antag)
Nc1[nH]c(=S)[nH]c(=O)c1-c1ccccc1	D3 antag -56.3
CC(=O)Nc1cc(C(=O)N2CCSCC2)cc2ncn(CCc3ccccn3)c12	none (no result: Nrf2 ARE act, DRD3 agonist, D3 antag)
CCn1nc(-c2ccccc2C)nc2c(=O)n(C)c(=O)nc1-2	none (no result: Nrf2 ARE act, DRD3 agonist, D3 antag)
Cc1cc(C)cc(NC(=O)CN2CCc3ccccc3C2)c1	D3 antag -67
COc1ccc(-c2cc3nc(NCC4CCCCC4)n(C)c(=O)c3s2)cc1OC	DRD3 agonist 37
CCn1ccnc1CNC(=O)c1ccc2oc(CCCc3ccccc3)nc2c1	D3 antag -51
COc1cc(Nc2c(C#N)cnc3cc(OCCCN4CCN(C)CC4)c(OC)cc23)c(Cl)cc1Cl	none (no result: Nrf2 ARE act, D3 antag)
C/C=C(\CS(=O)(=O)c1ccccc1)S(=O)(=O)c1ccccc1	Nrf2 ARE act 12.6µM
CN(CC(=O)N1CCN(Cc2ccccc2)CC1)S(=O)(=O)c1ccc(Br)cc1	D3 antag inconclusive
CCCCSc1nc(C)c(C(C)=O)cc1C#N	D3 antag -51.7
COc1ccc(Cl)cc1NC(=O)c1ccco1	Nrf2 ARE act 5µM
CN(C)c1ccc(C=O)c(O)c1	none (no result: Nrf2 ARE act, DRD3 agonist, D3 antag)
CCn1c(-c2ccccc2F)nc2cc(NC(C)=O)cc(C(=O)NC(c3ccccn3)C(F)(F)F)c21 (configuration not stated)	none (no result: Nrf2 ARE act, DRD3 agonist, D3 antag)
ClC(Cl)(c1nnnn1-c1ccccc1)c1nnnn1-c1ccccc1	D3 antag -72
CCOc1ccc2nc(NS(=O)(=O)c3ccc(NC(C)=O)cc3)sc2c1	D3 antag -57
